Reference: the supplement of paper PMC10515830
Where a name gives a salt, the structure may show the parent alone.

Columns and labels:
Conditions in all cases: 10 µM; exposure time 6 h
[1] = test system: Danio rerio larvae (5 dpf); assay: difference in excitability vs DMSO (percentage points); higher = more excitable than DMSO
Summary of the method: (§1)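 Wild-type zebrafish larvae at 5 dpf were kept in 96-well plates and exposed for 6 h to 100 µL egg water holding library compound at a final concentration of 10 µM. From 3 h into exposure, the plates were held at 28.5 ℃ and photographed every 6 s through a 3-h programme of moving lines and 100 ms, 400Hz tones. Each behaviour was scored by Z-LaP Tracker, a DeepLabCut model, and averaged over 48 larvae per compound. Every value gives the compound mean minus the vehicle control mean, in percentage points.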

[2] = test system: Danio rerio larvae (5 dpf); assay: difference in startle response vs DMSO (percentage points); higher = stronger startle than DMSO
Summary of the method: as §1

[3] = test system: Danio rerio larvae (5 dpf); assay: difference in activity during first hour vs DMSO (percentage points); higher = more activity than DMSO
Summary of the method: as §1

[4] = test system: Danio rerio larvae (5 dpf); assay: difference in habituation to acoustic stimuli vs DMSO (percentage points); higher = more habituation than DMSO
Summary of the method: as §1

[5] = test system: Danio rerio larvae (5 dpf); assay: difference in combined optomotor response to red, green and blue moving lines vs DMSO (percentage points); higher = stronger optomotor response than DMSO
Summary of the method: as §1

Row | SMILES | difference in excitability [1] | difference in startle response [2] | difference in activity during first hour [3] | difference in habituation to acoustic stimuli [4] | difference [5]
1 | CCOc1ccc(Cc2cc([C@@H]3O[C@H](CO)[C@@H](O)[C@H](O)[C@H]3O)ccc2Cl)cc1 [Dapagliflozin] | -2.18 | 0.361 | -2.82 | -5.36 | 5.64
2 | COc1cc(C(=O)NCc2ccc(OCCN(C)C)cc2)cc(OC)c1OC [Trimethobenzamide (hydrochloride)] | -3.22 | 1.06 | -0.789 | 2.91 | -5.61
3 | COc1cc2c(cc1OC)[C@@H](Cc1cc(OC)c(OC)c(OC)c1)[N+](C)(CCCOC(=O)CC/C=C/CCC(=O)OCCC[N+]1(C)CCc3cc(OC)c(OC)cc3[C@H]1Cc1cc(OC)c(OC)c(OC)c1)CC2 (stereo not given in full) [Mivacurium (chloride)] | 19.5 | -7.63 | -16.7 | 4.16 | 5.12
4 | NNCCc1ccccc1 [Phenelzine (sulfate)] | -5.16 | 2.45 | -14.5 | 5.81 | 2.16
5 | CCCCCOC(=O)Nc1nc(=O)n([C@@H]2O[C@H](C)[C@@H](O)[C@H]2O)cc1F [Capecitabine] | -2.56 | -2.24 | -0.876 | -0.579 | -1.26
6 | Oc1c(Cl)cc(Cl)c(Cl)c1Cc1c(O)c(Cl)cc(Cl)c1Cl [Hexachlorophene] | 8.13 | -9.45 | -18.6 | -9.66 | -15.6
7 | O=C(C1CCCCC1)N1CC(=O)N2CCc3ccccc3C2C1 (stereo not given) [Praziquantel] | 27.3 | 13.2 | -17.7 | 11 | 10.4
8 | COC(=O)C1=C(C)NC(C)=C(C(=O)OCCN(C)Cc2ccccc2)C1c1cccc([N+](=O)[O-])c1 (stereo not given) [Nicardipine (hydrochloride)] | 7.46 | -1.35 | 14.3 | -16.5 | -6.14
9 | COc1ccc2c3c1O[C@H]1C[C@@H](O)C=C[C@@]31CCN(C)C2 [Galantamine] | 1.36 | -0.28 | 15.8 | -3.53 | 4.1
10 | C#C[C@]1(O)CC[C@H]2[C@@H]3CCc4cc(O)ccc4[C@H]3CC[C@@]21C [Ethynyl Estradiol] | 3.58 | -3.27 | -24 | -11 | -17.5
11 | Nc1nc2[nH]cc(CCc3ccc(C(=O)N[C@@H](CCC(=O)O)C(=O)O)cc3)c2c(=O)[nH]1 [Pemetrexed (sodium salt hydrate)] | 7.7 | -0.109 | -1.67 | 4.63 | 5.29
12 | CCOC(=O)[C@H](CCc1ccccc1)N[C@@H](C)C(=O)N1[C@H](C(=O)O)C[C@H]2CCCC[C@@H]21 [Trandolapril] | -2.52 | -0.34 | 2.67 | -0.88 | 6.04
13 | Cc1oncc1C(=O)Nc1ccc(C(F)(F)F)cc1 [Leflunomide] | 20.4 | -4.19 | 4.33 | -10.8 | 2.2
14 | S=c1nc[nH]c2nc[nH]c12 [6-Mercaptopurine (hydrate)] | 6.66 | 2.46 | -5.06 | -0.245 | 1.98
15 | COC(=O)N[C@H](C(=O)N1CCC[C@H]1c1nc(-c2ccc3c(c2)O[C@@H](c2ccccc2)n2c-3cc3cc(-c4c[nH]c([C@@H]5CCCN5C(=O)[C@@H](NC(=O)OC)C(C)C)n4)ccc32)c[nH]1)C(C)C [Elbasvir] | 9.31 | -11.8 | 0.959 | 5.9 | 1.3
16 | CC(S)C(=O)NCC(=O)O (stereo not given) [Tiopronin] | 1.71 | -1.91 | 3.62 | -3.05 | 3.9
17 | CN(C)CC[C@@H](c1ccc(Cl)cc1)c1ccccn1 [Dexchlorpheniramine (maleate)] | 5.44 | 3.98 | -18.8 | 1.79 | -3.17
18 | O=C(c1ccc(OCCN2CCCCC2)cc1)c1c(-c2ccc(O)cc2)sc2cc(O)ccc12 [Raloxifene (hydrochloride)] | 22 | -0.808 | -9.71 | 2.6 | 1.59
19 | CC[C@H](Nc1ncnc2[nH]cnc12)c1nc2cccc(F)c2c(=O)n1-c1ccccc1 | 5.3 | 1.19 | -0.052 | -0.933 | 2.36
20 | Nc1ccc(C(=O)NCC(=O)O)cc1 [4-Aminohippuric Acid] | 3.62 | 5.22 | 3.44 | -0.693 | 7.16
21 | C[C@]12C=CC(=O)N[C@@H]1CC[C@@H]1[C@@H]2CC[C@]2(C)[C@@H](C(=O)Nc3cc(C(F)(F)F)ccc3C(F)(F)F)CC[C@@H]12 [Dutasteride] | 18.8 | -0.713 | 22.4 | -8.39 | -3.79
22 | CC[C@@H]1C(=O)OC[C@@H]1Cc1cncn1C [(+)-Pilocarpine (hydrochloride)] | 9.24 | -3.79 | -22.2 | 5.07 | -5.32
23 | C[n+]1ccccc1/C=N/O [Pralidoxime (chloride)] | 1.97 | -3.28 | 6.01 | 2.57 | 1.74
24 | C[C@H](Nc1ncnc2nc[nH]c12)c1cc2cccc(Cl)c2c(=O)n1-c1ccccc1 | -1.93 | 2.84 | 12.8 | 2.7 | 8.44

Row | SMILES | difference in excitability [1] | difference in startle response [2] | difference in activity during first hour [3] | difference in habituation to acoustic stimuli [4] | difference [5]
25 | O=c1[nH]cnc2c1ncn2[C@H]1CC[C@@H](CO)O1 [Didanosine] | 1.69 | -3.05 | 4.04 | -1.02 | 4.2
26 | CCC1(C)CC(=O)NC1=O (stereo not given) [Ethosuximide] | 2.89 | 4.52 | -3.89 | 4.09 | 0.956
27 | CCC(=O)O[C@]1(C(=O)SCF)[C@H](C)C[C@H]2[C@@H]3C[C@H](F)C4=CC(=O)C=C[C@]4(C)[C@@]3(F)[C@@H](O)C[C@@]21C [Fluticasone Propionate] | -4.47 | -3.21 | 11.5 | 1.17 | 14.7
28 | CC1=C(C(=O)O)N2C(=O)[C@@H](NC(=O)[C@H](N)c3ccccc3)[C@H]2SC1 [Cephalexin] | 6.31 | 7.97 | 2.55 | -0.572 | 3.98
29 | CN1CCN(C2=Nc3ccccc3Oc3ccc(Cl)cc32)CC1 [Loxapine (succinate)] | 20.5 | -13.4 | 43.6 | -11 | -0.239
30 | CC1=NN(c2ccc(C)c(C)c2)C(=O)/C1=N\Nc1cccc(-c2cccc(C(=O)O)c2)c1O [Eltrombopag] | 19.6 | -0.303 | 17.7 | 1.01 | -0.694
31 | Nc1nc(=O)c2nc(CNc3ccc(C(=O)N[C@@H](CCC(=O)O)C(=O)O)cc3)cnc2[nH]1 [Folic Acid] | 7.04 | -0.204 | 15.5 | 2.6 | 6.5
32 | CCCCCCCN(CC)CCCC(O)c1ccc(NS(C)(=O)=O)cc1 (racemic) [(±)-Ibutilide (hemifumarate)] | 17.7 | 1.14 | -7.19 | 6.3 | -6.18
33 | CN(C)C(=O)c1cc2cnc(Nc3ccc(N4CCNCC4)cn3)nc2n1C1CCCC1 | 10.3 | -7.97 | 2.64 | -2.12 | 0.1
34 | CCOC(=O)[C@H](CCc1ccccc1)N[C@@H](C)C(=O)N1[C@H](C(=O)O)C[C@@H]2CCC[C@@H]21 [Ramipril] | -5.85 | -2.41 | 5.42 | -0.379 | 7.67
35 | Clc1cccc(Cl)c1NC1=NCCN1 [Clonidine (hydrochloride)] | 9.22 | 3.55 | -11.7 | 0.121 | 6.82
36 | Cc1cc(C2CCCCC2)n(O)c(=O)c1 [Ciclopirox] | 3.8 | -2.37 | 8.43 | 5.39 | 8.2
37 | CO[C@@H]1[C@H](N(C)C(=O)c2ccccc2)C[C@H]2O[C@]1(C)n1c3ccccc3c3c4c(c5c6ccccc6n2c5c31)C(=O)NC4 | -5.3 | -4.96 | 4.11 | 8.1 | 0.314
38 | Cn1cnc2c(F)c(Nc3ccc(Br)cc3F)c(C(=O)NOCCO)cc21 [Binimetinib] | -0.212 | -0.502 | 15.3 | -0.78 | 7.07
39 | C=C(CC)C(=O)c1ccc(OCC(=O)O)c(Cl)c1Cl [Ethacrynic Acid] | 4.29 | 4.46 | 19.4 | -1.45 | 6.1
40 | O=C1CN(/N=C/c2ccc(-c3ccc([N+](=O)[O-])cc3)o2)C(=O)N1 [Dantrolene (sodium salt)] | 9.39 | 1.23 | -7.55 | 0.0919 | 0.433
41 | CC(C)(C)NC(=O)[C@@H]1C[C@@H]2CCCC[C@@H]2CN1C[C@@H](O)[C@H](Cc1ccccc1)NC(=O)[C@H](CC(N)=O)NC(=O)c1ccc2ccccc2n1 [Saquinavir (mesylate)] | 9.2 | -1.02 | 0.593 | 0.0845 | -1.01
42 | NC(=O)Cc1cccc(C(=O)c2ccccc2)c1N [Nepafenac] | 9.24 | 1.72 | -6.03 | 4.01 | -4.77
43 | NS(=O)(=O)c1cc(C2(O)NC(=O)c3ccccc32)ccc1Cl (stereo not given) [Chlorthalidone] | -10 | 0.0654 | 5.83 | 3.4 | -3.83
44 | Cc1ccc(O)c([C@H](CCN(C(C)C)C(C)C)c2ccccc2)c1 [Tolterodine (tartrate)] | 11.1 | -0.221 | -20.3 | -5.38 | -10.6
45 | CCc1nn(CCCN2CCN(c3cccc(Cl)c3)CC2)c(=O)n1CCOc1ccccc1 [Nefazodone (hydrochloride)] | 9.32 | -3.06 | 29.1 | -9.41 | -10.9
46 | C[N+]1(C)[C@@H]2C[C@@H](OC(=O)C(O)(c3cccs3)c3cccs3)C[C@H]1[C@@H]1O[C@@H]12 [Tiotropium (bromide)] | -0.664 | -4.87 | -7.11 | -4.6 | -6.76
47 | Cc1nc2c([nH]1)-c1ccccc1N(C(=O)c1ccc(NC(=O)c3ccccc3-c3ccccc3)cc1)CC2 [Conivaptan (hydrochloride)] | 12.9 | 4.28 | -10.7 | 3.17 | -0.877
48 | CC(=O)O[C@]1(C(C)=O)CC[C@H]2[C@@H]3C=C(C)C4=CC(=O)CC[C@]4(C)[C@H]3CC[C@@]21C [Megestryl Acetate] | 20.8 | -4.3 | 4.4 | -8.79 | -10.8
